Experimental findings from ChEMBL document CHEMBL1961873, “Compounds: GSK PKIS; Assays: Nanosyn kinase panel” (2012) are described below.

Molecules are shown by their SMILES.

The target in assay [1] is Protein kinase C gamma type (Homo sapiens) (UniProt P05129). Particulars: at 1 µM.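 Also: each value is an averaged percent inhibition of the enzyme.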
The target of assay [2] is T1, Protein kinase C iota type (Homo sapiens) (UniProt P41743).
T1 sequence (whole entry): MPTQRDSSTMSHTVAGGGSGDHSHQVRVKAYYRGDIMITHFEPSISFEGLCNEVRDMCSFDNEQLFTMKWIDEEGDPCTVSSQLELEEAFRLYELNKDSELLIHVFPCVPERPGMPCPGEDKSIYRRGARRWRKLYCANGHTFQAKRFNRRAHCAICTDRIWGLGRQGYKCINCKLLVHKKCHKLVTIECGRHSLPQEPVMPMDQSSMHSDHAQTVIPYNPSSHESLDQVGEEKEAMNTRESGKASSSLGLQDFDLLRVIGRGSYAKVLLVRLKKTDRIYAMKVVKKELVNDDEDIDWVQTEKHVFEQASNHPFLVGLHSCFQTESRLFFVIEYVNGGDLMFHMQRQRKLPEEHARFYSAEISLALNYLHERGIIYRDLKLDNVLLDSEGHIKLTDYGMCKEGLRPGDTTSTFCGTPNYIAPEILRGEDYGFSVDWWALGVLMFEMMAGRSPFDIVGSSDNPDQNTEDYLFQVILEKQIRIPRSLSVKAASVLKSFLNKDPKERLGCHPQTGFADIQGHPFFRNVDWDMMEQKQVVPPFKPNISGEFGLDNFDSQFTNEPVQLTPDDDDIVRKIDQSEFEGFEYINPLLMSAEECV
Particulars: at 0.1 µM.

The target in assay [3] is T1, Protein kinase C iota type (Homo sapiens). Particulars: at 1 µM.
Assay [4] addresses Protein kinase C theta type (Homo sapiens) (UniProt Q04759). Particulars: at 0.1 µM.
For assay [5] the target is unchanged. Particulars: at 1 µM.
Assay [6] deals with Protein kinase C beta type (Homo sapiens) (UniProt P05771). Particulars: at 0.1 µM.
Assay [7] shares this target. Particulars: at 1 µM.
Assay [8] addresses T2, Serine/threonine-protein kinase D1 (Homo sapiens) (UniProt Q15139).
T2 sequence (whole entry): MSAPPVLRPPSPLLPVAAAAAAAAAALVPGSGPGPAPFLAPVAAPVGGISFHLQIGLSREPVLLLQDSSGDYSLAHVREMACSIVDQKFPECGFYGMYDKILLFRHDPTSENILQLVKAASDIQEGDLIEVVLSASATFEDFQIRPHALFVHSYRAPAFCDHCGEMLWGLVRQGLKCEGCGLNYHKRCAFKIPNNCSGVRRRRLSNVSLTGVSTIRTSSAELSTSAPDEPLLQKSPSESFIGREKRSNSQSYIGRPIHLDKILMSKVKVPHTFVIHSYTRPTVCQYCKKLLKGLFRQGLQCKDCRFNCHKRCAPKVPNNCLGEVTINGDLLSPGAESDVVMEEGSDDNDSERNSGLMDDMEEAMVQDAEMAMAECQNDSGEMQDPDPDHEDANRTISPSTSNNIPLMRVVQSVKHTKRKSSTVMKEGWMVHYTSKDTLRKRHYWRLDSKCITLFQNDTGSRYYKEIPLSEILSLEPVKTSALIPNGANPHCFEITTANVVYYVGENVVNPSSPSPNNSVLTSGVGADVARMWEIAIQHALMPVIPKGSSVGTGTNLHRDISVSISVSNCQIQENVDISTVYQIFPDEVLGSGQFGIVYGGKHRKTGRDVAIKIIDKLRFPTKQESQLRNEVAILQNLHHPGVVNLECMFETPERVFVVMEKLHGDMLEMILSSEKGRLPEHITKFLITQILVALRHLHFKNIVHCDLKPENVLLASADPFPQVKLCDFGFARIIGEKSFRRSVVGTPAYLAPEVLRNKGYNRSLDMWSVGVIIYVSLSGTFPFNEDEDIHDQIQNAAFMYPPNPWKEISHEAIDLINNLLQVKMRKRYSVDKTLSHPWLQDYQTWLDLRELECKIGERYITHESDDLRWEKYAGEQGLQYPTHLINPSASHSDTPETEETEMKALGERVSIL
Particulars: at 0.1 µM.

The target in assay [9] is T2, Serine/threonine-protein kinase D1 (Homo sapiens). Particulars: at 1 µM.
Assay [10] concerns the target T3, Serine/threonine-protein kinase D2 (Homo sapiens) (UniProt Q9BZL6).
T3 sequence (whole entry): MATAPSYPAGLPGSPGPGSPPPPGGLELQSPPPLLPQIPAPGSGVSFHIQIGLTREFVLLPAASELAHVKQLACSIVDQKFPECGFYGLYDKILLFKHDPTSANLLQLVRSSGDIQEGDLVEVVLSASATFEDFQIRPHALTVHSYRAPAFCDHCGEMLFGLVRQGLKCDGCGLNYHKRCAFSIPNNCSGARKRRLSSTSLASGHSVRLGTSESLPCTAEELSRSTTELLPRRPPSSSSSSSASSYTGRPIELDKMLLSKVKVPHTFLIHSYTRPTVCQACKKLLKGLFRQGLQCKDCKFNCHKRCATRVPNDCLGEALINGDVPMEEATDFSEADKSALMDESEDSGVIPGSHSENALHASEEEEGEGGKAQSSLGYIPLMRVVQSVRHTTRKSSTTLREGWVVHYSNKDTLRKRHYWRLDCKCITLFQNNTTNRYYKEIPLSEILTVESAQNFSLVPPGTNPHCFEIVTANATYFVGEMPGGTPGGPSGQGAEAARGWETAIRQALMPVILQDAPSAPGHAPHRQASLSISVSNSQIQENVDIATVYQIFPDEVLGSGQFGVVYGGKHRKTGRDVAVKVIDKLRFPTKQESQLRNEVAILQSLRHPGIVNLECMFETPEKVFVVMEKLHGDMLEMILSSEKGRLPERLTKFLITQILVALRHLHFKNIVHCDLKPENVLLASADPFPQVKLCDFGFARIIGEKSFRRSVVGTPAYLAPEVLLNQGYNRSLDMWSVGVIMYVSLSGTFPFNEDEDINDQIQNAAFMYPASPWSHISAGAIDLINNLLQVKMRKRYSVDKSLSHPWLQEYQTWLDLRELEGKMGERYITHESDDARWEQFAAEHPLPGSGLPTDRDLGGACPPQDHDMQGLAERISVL
As to conditions: at 0.1 µM.

Assay [11] has as its target T3, Serine/threonine-protein kinase D2 (Homo sapiens). As to conditions: at 1 µM.
In assay [12] the target is T4, Serine/threonine-protein kinase D3 (Homo sapiens) (UniProt O94806).
T4 sequence (whole entry): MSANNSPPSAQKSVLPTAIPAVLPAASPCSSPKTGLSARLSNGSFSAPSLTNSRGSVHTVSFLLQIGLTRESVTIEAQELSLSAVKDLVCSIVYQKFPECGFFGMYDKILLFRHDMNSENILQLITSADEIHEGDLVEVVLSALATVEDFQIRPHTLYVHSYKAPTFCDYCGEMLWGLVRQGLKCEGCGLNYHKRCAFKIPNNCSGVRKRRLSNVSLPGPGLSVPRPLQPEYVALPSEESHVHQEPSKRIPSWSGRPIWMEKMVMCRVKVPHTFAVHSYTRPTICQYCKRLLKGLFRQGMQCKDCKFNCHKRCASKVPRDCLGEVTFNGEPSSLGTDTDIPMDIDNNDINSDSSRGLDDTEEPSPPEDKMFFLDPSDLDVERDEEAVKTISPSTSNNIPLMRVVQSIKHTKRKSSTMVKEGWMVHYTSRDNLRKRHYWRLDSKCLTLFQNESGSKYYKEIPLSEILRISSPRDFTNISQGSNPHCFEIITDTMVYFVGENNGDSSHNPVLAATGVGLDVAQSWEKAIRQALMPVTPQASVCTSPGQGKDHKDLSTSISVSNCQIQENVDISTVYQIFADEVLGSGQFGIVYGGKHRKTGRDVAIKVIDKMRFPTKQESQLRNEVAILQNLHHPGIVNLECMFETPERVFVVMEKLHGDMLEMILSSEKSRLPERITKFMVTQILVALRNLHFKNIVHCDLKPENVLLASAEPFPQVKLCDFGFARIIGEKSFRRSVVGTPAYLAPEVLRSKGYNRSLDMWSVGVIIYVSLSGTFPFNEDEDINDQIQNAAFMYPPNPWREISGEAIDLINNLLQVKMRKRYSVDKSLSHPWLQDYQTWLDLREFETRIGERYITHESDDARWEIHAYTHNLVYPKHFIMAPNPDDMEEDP
As to conditions: at 0.1 µM.

Assay [13] has as its target T4, Serine/threonine-protein kinase D3 (Homo sapiens). Particulars: at 1 µM.
In assay [14] the target is T5, cGMP-dependent protein kinase 1 (Homo sapiens) (UniProt Q13976).
T5 sequence (whole entry): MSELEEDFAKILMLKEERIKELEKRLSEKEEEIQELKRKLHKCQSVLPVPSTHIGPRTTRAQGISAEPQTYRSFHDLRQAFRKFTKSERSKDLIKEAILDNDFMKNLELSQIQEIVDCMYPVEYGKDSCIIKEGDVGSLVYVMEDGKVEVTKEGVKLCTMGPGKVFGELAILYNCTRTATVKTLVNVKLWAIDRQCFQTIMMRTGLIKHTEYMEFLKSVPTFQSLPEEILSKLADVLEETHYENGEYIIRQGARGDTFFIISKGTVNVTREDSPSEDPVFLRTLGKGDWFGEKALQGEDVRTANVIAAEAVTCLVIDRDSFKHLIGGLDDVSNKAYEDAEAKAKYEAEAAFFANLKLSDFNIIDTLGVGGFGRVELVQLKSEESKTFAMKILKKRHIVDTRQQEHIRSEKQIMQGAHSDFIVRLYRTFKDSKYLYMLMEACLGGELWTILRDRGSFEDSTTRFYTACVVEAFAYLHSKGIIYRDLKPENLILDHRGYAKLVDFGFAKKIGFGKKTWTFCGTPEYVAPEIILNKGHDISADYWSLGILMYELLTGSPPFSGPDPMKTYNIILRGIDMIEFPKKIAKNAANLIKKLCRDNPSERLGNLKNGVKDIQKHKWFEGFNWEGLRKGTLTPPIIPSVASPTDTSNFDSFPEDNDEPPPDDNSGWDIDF
As to conditions: at 0.1 µM.

Assay [15] concerns the target T5, cGMP-dependent protein kinase 1 (Homo sapiens). Particulars: at 1 µM.
The target in assay [16] is T6, cGMP-dependent protein kinase 2 (Homo sapiens) (UniProt Q13237).
T6 sequence (whole entry): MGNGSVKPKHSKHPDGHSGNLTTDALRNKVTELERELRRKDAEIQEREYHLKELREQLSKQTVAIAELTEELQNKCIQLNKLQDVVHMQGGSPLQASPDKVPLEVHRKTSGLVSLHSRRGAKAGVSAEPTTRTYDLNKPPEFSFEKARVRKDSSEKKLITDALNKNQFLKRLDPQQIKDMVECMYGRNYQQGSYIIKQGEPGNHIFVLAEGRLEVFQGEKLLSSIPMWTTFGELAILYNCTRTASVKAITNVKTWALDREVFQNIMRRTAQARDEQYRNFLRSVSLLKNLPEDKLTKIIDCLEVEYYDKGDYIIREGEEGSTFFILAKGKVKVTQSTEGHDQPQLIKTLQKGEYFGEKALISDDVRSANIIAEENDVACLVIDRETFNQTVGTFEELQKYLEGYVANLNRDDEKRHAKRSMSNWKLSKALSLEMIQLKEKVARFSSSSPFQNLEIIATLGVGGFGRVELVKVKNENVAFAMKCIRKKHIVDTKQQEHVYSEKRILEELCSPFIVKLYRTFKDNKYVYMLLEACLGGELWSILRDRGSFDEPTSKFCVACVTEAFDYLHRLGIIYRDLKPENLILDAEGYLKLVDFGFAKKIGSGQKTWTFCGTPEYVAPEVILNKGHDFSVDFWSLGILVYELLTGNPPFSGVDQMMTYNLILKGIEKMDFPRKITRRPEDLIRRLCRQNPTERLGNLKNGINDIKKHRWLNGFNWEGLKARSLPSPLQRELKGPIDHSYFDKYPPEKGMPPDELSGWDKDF
Particulars: at 0.1 µM.

Assay [17] deals with T6, cGMP-dependent protein kinase 2 (Homo sapiens). As to conditions: at 1 µM.
The target of assay [18] is T7, cAMP-dependent protein kinase catalytic subunit PRKX (Homo sapiens) (UniProt P51817).
T7 sequence (whole entry): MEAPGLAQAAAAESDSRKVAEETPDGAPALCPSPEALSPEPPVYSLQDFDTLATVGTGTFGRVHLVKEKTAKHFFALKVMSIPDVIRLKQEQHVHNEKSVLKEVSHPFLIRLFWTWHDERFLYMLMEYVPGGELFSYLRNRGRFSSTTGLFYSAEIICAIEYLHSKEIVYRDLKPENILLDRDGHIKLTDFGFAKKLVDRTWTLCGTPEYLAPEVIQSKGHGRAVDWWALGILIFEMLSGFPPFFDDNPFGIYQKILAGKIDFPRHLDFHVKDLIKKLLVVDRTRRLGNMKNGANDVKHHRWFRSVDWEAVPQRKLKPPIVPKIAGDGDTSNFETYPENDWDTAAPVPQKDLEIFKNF
Particulars: at 0.1 µM.

Assay [19] concerns the target T7, cAMP-dependent protein kinase catalytic subunit PRKX (Homo sapiens). As to conditions: at 1 µM.
In assay [20] the target is Rho-associated protein kinase 1 (Homo sapiens) (UniProt Q13464). Particulars: at 0.1 µM.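 Also: values are mean percent inhibition of ROCK1.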
Sequence of Rho-associated protein kinase 1 (Homo sapiens) (Q13464 2-1354 limits assumed): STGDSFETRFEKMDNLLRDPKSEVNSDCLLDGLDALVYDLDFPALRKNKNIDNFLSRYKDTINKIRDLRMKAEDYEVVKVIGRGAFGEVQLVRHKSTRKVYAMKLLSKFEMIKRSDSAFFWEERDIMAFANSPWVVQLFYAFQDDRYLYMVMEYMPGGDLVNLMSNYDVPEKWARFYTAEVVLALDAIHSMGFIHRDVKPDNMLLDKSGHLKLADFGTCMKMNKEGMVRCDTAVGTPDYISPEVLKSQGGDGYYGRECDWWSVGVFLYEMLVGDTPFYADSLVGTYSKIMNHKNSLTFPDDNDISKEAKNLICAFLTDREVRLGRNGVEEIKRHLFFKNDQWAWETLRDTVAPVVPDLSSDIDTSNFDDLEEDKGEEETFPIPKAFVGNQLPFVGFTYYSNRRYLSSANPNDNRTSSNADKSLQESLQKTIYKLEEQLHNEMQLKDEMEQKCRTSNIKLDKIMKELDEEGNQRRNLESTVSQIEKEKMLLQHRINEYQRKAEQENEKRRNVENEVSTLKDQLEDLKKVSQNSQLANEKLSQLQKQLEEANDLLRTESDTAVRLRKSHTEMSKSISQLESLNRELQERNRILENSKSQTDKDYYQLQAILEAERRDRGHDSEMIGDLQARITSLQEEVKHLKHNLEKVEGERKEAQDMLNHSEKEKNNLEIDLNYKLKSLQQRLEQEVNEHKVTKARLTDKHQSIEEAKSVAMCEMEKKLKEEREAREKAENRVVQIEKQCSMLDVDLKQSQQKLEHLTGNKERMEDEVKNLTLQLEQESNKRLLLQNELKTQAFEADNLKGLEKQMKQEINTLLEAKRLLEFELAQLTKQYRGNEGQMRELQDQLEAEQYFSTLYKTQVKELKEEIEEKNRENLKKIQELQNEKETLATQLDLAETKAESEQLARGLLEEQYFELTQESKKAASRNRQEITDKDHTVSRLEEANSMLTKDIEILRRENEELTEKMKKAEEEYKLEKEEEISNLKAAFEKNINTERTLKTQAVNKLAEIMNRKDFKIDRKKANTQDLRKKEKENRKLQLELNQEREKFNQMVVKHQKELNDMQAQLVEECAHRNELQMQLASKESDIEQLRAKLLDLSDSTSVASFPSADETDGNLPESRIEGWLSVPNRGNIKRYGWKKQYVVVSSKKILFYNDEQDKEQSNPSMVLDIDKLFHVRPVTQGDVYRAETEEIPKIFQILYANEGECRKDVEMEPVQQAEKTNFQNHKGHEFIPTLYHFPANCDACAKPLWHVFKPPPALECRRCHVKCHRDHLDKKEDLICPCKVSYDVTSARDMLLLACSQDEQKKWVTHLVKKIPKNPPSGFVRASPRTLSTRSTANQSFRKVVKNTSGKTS

Sequence of Protein kinase C theta type (Homo sapiens) (Q04759 whole entry, looked up): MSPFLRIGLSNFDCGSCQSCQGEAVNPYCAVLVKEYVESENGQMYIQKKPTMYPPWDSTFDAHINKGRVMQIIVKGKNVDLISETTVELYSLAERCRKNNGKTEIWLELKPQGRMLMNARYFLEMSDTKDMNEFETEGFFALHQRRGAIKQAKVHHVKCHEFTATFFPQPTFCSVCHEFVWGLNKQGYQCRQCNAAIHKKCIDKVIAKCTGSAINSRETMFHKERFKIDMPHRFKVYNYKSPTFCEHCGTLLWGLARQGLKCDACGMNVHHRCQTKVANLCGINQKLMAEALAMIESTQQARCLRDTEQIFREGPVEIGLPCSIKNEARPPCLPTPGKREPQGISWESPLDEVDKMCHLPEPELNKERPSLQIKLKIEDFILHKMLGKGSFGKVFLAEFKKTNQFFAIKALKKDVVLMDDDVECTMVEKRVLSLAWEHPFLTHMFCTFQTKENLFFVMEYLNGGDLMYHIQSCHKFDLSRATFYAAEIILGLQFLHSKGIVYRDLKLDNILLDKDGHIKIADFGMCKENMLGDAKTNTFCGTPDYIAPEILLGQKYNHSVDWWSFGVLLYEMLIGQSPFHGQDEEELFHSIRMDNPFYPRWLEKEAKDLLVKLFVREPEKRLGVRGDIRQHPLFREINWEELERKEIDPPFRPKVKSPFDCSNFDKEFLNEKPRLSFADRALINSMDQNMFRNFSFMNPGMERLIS
Sequence of Protein kinase C beta type (Homo sapiens) (P05771 2-671 limits assumed): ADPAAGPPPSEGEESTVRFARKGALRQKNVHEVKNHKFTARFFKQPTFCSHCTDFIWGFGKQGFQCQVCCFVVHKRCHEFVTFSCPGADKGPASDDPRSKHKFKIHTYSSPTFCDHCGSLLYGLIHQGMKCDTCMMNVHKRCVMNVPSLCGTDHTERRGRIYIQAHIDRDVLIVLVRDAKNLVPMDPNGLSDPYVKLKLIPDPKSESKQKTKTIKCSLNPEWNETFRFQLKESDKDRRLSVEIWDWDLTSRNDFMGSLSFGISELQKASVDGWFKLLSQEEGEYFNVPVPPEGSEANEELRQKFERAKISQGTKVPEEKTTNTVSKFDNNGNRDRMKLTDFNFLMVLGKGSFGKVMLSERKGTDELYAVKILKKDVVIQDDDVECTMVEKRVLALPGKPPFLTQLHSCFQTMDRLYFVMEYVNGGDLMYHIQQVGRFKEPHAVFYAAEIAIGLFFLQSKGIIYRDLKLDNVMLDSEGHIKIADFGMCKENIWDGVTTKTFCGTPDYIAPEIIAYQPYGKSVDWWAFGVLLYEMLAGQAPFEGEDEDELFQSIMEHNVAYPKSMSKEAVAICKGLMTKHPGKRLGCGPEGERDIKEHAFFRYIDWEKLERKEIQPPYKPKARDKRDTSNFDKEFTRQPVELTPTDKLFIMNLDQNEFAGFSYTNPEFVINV

By inhibition is commonly meant the change of the read-out against control, counted positive when it falls. Regarding `COc1ccc2c(-c3ccnc(Nc4cccc(OC(F)(F)F)c4)n3)cnn2n1`, the inhibition stood at 1.65% in [1]; 2.36% in [2]; 1.45% in assay [3]; 2.59% in assay [4]; 4.8% in [5]; 1.08% in [6]. Moreover, the inhibition was 5.19% in assay [7]; 3.42% in assay [8]; 6.19% in [9]; 3.92% in [10]; 5.35% in assay [11]; 3.53% in [12]. In addition, the inhibition turned out to be 5.76% in [13]; 2.98% in assay [14]; 14.2% in assay [15]; 1.96% in assay [16]; 7.99% in assay [17]; 2.02% in assay [18]. The inhibition in assay [19] was 3.71%; in assay [20], 1.01%.

For the compound `O=C(Nc1n[nH]c2cc(-c3ccc(F)cc3)ccc12)C1CC1`, the inhibition in assay [1] came out at 5.71%; in assay [2], 2.42%; in assay [3], 3.67%; in assay [4], 3%; in assay [5], 5.04%; in [6], 2.1%. Also, the inhibition in assay [7] worked out at 4.04%; in [8], 3.02%; in assay [9], 5.62%; in assay [10], 2.7%; in assay [11] it was 4.37%; in [12], 3.68%. In addition, the inhibition in assay [13] was 5.25%; in [14] it was 4.3%; in assay [15] it was 6.58%; in assay [16], 3.33%; in assay [17], 5.58%; in assay [18] it was 2.23%. Moreover, the inhibition in assay [19] is 3.66%; in assay [20], 6.12%.
